Laboratory results from PubChem BioAssay (Tox21).
Records with an inconclusive call do not appear. Where a call stands in place of a potency, no number is given. A number with no mark means an inactive call. Activity calls are given as the source filed them. The call rests on the fitted dose curve; in most records, active means well fitted inhibition curve with a large enough effect in the repeat runs; inconclusive means weak or mixed curves; inactive means no such curve, though single readings can be large or run the other way.

What follows are molecules tested against Cytochrome P450 2D6 (Homo sapiens) (UniProt P10635) (assay: Cytochrome P450 Family 2 Subfamily D Member 6 (CYP2D6) small molecule antagonists: luciferase reporter qHTS assay (AID 1671196; further: nearly all actives have a fitted effect of over 50% in size)). Conditions: P450-Glo CYP2D6 enzyme assay, luciferin luminescence, 1 h; series mostly up to 115 µM.
Method in brief: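 Luminogenic proluciferin substrate, CYP2D6 enzyme; 10 min RT preincubation with compound, NADPH regeneration system added, 1 h RT. Stop/detection reagent, 20 min RT, luminescence read (RLU). Signal proportional to CYP activity.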
Potency means the concentration at half of the fitted maximal effect.

Chain of Cytochrome P450 2D6 (Homo sapiens) (P10635 whole entry, looked up): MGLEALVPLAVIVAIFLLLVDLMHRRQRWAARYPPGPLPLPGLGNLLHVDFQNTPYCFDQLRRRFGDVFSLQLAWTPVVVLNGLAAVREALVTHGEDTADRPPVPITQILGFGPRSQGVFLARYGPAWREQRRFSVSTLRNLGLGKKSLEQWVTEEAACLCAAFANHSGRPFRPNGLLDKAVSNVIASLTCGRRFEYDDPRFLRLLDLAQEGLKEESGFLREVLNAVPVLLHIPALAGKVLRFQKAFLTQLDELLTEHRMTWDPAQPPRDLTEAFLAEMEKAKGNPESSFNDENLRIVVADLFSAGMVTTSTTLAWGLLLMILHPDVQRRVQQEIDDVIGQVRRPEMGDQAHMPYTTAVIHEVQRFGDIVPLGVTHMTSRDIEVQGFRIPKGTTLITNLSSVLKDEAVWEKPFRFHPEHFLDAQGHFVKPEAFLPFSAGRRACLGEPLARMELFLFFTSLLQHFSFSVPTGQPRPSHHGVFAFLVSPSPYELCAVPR

Compound	Potency	activity change, negative = inhibition
CCC1CO1 (stereo not given)	inactive	
CC1(C)S[C@@H]2[C@H](NC(=O)C(c3ccccc3)S(=O)(=O)O)C(=O)N2[C@H]1C(=O)O (stereo not given in full)	inactive	
CC(=O)NC1(c2cccc(F)c2)CCN(CC[C@@]2(c3ccc(Cl)c(Cl)c3)CN(c3ccccc3)C(=O)CO2)CC1	28.3 µM (active)	
CC1=C(CC=O)C(C)(C)CCC1	inactive	
O=C1c2ccccc2C(=O)C1c1nc2ccccc2c(Br)c1O	inactive	
CN1CC(=O)N2[C@H](c3ccc4c(c3)OCO4)c3[nH]c4ccccc4c3C[C@@H]2C1=O	inactive	
CCCCCCCC/C=C\CCCCCCCCO	inactive	
CN(C)CCC=C1c2ccccc2C=Cc2ccccc21	6.17 µM (active)	
C=Cc1ccc(S(=O)(=O)O)cc1	inactive	
C[C@@]12CCC[C@H]1[C@@H]1CC[C@H]3C[C@@H](O)CC[C@]3(C)[C@H]1CC2	inactive	
O=C(O)CCc1nc(-c2ccccc2)c(-c2ccccc2)o1	inactive	
NC(=O)c1ccncc1	inactive	
CCCCCCC(C)(C)C(=O)O	inactive	
O=C1C(=O)c2ccccc2C(O)=C1C1CCC(c2ccc(Cl)cc2)CC1 (stereo not given)	inactive	
C(=C\c1ccccc1)/c1ccccc1	inactive	
Cc1cc(O)ccc1O	inactive	
Cc1cc(=O)c2c(O)c3c(O)cc(=O)c4c3c3c(cc(O)c1c23)C(C)(C)C=4O		-16.7% [at 23.6 µM]
Cc1ccco1	34.8 µM (active)	
Cc1ccccc1N=C(N)Nc1ccccc1C	0.0156 µM (active)	
CCCCCCCCOc1ccc(C(=O)O)cc1	inactive	

Compound	Potency	activity change, negative = inhibition
CCOC(=O)c1ccc(I)cc1	inactive	
Oc1cccc(Nc2ccccc2)c1	37.1 µM (active)	
O=C1c2ccccc2C(=O)C1c1ccc(Br)cc1	inactive	
C[C@@H]1CC(=O)NN=C1c1ccc(NN=C(C#N)C#N)cc1	inactive	
c1ccc2sc(SN(C3CCCCC3)C3CCCCC3)nc2c1	1.25 µM (active)	
Cc1ccc(C(C)(C)O)cc1	inactive	
CC1=Nc2ccc3ccccc3c2C1(C)C	35.6 µM (active)	
Cc1cc(C)c(N)cc1C	22.4 µM (active)	
O=C1NC(=O)c2cc([N+](=O)[O-])ccc21	63.8 µM (active)	
Brc1cc(Br)c(Oc2cc(Br)c(Br)cc2Br)cc1Br	inactive	
CS(=O)(=O)c1ccc(-c2cn3ccccc3n2)cc1	27.5 µM (active)	
Cc1cccc(N(C)C(=S)Oc2ccc3c(c2)CCC3)c1	inactive	
CCCCC(CC)CN (stereo not given)	36.2 µM (active)	
O=C(OC(=O)c1ccccc1)c1ccccc1	inactive	
Brc1cc2ccccc2c2ccccc12	inactive	
CC[N+](CC)(CCNC(=O)C(=O)NCC[N+](CC)(CC)Cc1ccccc1Cl)Cc1ccccc1Cl	15.5 µM (active)	
C=C1c2cccc(O)c2C(O)=C2C(=O)[C@]3(O)C(O)=C(C(N)=O)C(=O)[C@@H](N(C)C)[C@@H]3[C@@H](O)[C@H]12	inactive	
CC(O)c1ccccc1 (stereo not given)	inactive	
COC(=O)[C@H]1[C@H]2C[C@@H]3c4[nH]c5cc(OC)ccc5c4CCN3C[C@H]2C[C@@H](OC(=O)/C=C/c2ccc(O)c(OC)c2)[C@@H]1OC	inactive	
CC(C)=CCC1C(=O)N(c2ccccc2)N(c2ccccc2)C1=O	inactive	

What follows are molecules tested against Cytochrome P450 2C19 (Homo sapiens) (UniProt P33261) (assay: Cytochrome P450 Family 2 Subfamily C Member 19 (CYP2C19) small molecule antagonists: luciferase reporter qHTS assay (AID 1671197; further: nearly all actives have a fitted effect of over 65% in size)). Conditions: P450-Glo CYP2C19 enzyme, luciferin luminescence, 1 h; series mostly up to 52.9 µM.
Method in brief: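 P450-Glo CYP2C19 screening system; proluciferin substrate; DMSO compound stocks; 10 min RT preincubation; NADPH regeneration, 1 h at 37C; luciferin detection reagent, 20 min RT; luminescence as RLU.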

Chain of Cytochrome P450 2C19 (Homo sapiens) (P33261 whole entry, looked up): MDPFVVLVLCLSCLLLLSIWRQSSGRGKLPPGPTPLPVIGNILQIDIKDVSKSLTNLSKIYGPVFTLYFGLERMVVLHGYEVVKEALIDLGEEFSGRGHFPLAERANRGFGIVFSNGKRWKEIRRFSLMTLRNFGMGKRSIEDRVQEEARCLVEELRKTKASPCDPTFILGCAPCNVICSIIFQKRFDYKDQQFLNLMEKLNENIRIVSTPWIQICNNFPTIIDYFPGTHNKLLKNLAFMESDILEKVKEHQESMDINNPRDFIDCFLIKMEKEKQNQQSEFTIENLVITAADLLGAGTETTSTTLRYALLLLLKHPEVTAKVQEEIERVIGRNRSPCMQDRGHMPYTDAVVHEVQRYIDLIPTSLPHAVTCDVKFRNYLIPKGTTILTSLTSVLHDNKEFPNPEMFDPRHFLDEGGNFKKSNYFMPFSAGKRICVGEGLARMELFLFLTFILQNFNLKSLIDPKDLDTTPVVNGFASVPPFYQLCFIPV

Compound	Potency
CCC1CO1 (stereo not given)	inactive
CC1(C)S[C@@H]2[C@H](NC(=O)C(c3ccccc3)S(=O)(=O)O)C(=O)N2[C@H]1C(=O)O (stereo not given in full)	inactive
CC(=O)NC1(c2cccc(F)c2)CCN(CC[C@@]2(c3ccc(Cl)c(Cl)c3)CN(c3ccccc3)C(=O)CO2)CC1	6.34 µM (active)
CC1=C(CC=O)C(C)(C)CCC1	inactive
O=C1c2ccccc2C(=O)C1c1nc2ccccc2c(Br)c1O	inactive
CN1CC(=O)N2[C@H](c3ccc4c(c3)OCO4)c3[nH]c4ccccc4c3C[C@@H]2C1=O	inactive
CCCCCCCC/C=C\CCCCCCCCO	inactive
CN(C)CCC=C1c2ccccc2C=Cc2ccccc21	inactive
C=Cc1ccc(S(=O)(=O)O)cc1	inactive
C[C@@]12CCC[C@H]1[C@@H]1CC[C@H]3C[C@@H](O)CC[C@]3(C)[C@H]1CC2	7.76 µM (active)
O=C(O)CCc1nc(-c2ccccc2)c(-c2ccccc2)o1	inactive
NC(=O)c1ccncc1	inactive
CCCCCCC(C)(C)C(=O)O	71 µM (active)
O=C1C(=O)c2ccccc2C(O)=C1C1CCC(c2ccc(Cl)cc2)CC1 (stereo not given)	inactive
C(=C\c1ccccc1)/c1ccccc1	44.4 µM (active)
Cc1cc(O)ccc1O	25.5 µM (active)
Cc1cc(=O)c2c(O)c3c(O)cc(=O)c4c3c3c(cc(O)c1c23)C(C)(C)C=4O	inactive
Cc1ccco1	inactive
Cc1ccccc1N=C(N)Nc1ccccc1C	inactive
CCCCCCCCOc1ccc(C(=O)O)cc1	49.7 µM (active)

Compound	Potency
CCOC(=O)c1ccc(I)cc1	80.4 µM (active)
Oc1cccc(Nc2ccccc2)c1	13.2 µM (active)
O=C1c2ccccc2C(=O)C1c1ccc(Br)cc1	1.55 µM (active)
C[C@@H]1CC(=O)NN=C1c1ccc(NN=C(C#N)C#N)cc1	17.4 µM (active)
c1ccc2sc(SN(C3CCCCC3)C3CCCCC3)nc2c1	7.87 µM (active)
Cc1ccc(C(C)(C)O)cc1	inactive
CC1=Nc2ccc3ccccc3c2C1(C)C	8.94 µM (active)
Cc1cc(C)c(N)cc1C	7.94 µM (active)
O=C1NC(=O)c2cc([N+](=O)[O-])ccc21	71.6 µM (active)
Brc1cc(Br)c(Oc2cc(Br)c(Br)cc2Br)cc1Br	13.8 µM (active)
CS(=O)(=O)c1ccc(-c2cn3ccccc3n2)cc1	24.5 µM (active)
Cc1cccc(N(C)C(=S)Oc2ccc3c(c2)CCC3)c1	1.74 µM (active)
CCCCC(CC)CN (stereo not given)	inactive
O=C(OC(=O)c1ccccc1)c1ccccc1	inactive
Brc1cc2ccccc2c2ccccc12	40.2 µM (active)
CC[N+](CC)(CCNC(=O)C(=O)NCC[N+](CC)(CC)Cc1ccccc1Cl)Cc1ccccc1Cl	inactive
C=C1c2cccc(O)c2C(O)=C2C(=O)[C@]3(O)C(O)=C(C(N)=O)C(=O)[C@@H](N(C)C)[C@@H]3[C@@H](O)[C@H]12	inactive
CC(O)c1ccccc1 (stereo not given)	inactive
COC(=O)[C@H]1[C@H]2C[C@@H]3c4[nH]c5cc(OC)ccc5c4CCN3C[C@H]2C[C@@H](OC(=O)/C=C/c2ccc(O)c(OC)c2)[C@@H]1OC	inactive
CC(C)=CCC1C(=O)N(c2ccccc2)N(c2ccccc2)C1=O	27.5 µM (active)
